The structures appear in SMILES notation. Values without a mark were called inactive. Active and inactive are the calls of the source. Calls follow the shape of the dose curve; as a rule, active = well fitted curve in the direction sought with a large enough effect; inconclusive = small, poorly fitted or top-dose-only effect, or another doubt; inactive = no such curve, though single readings can be large or run the other way.

A short description of this test: qHTS screen for inhibitors of ELG1-dependent DNA repair in human embryonic kidney (HEK293T) cells expressing luciferase-tagged ELG1: 5FU Viability Assay for probe SAR. Conditions: HEK293T ELG1-luc, CellTiter-Glo viability, 16 h; series mostly up to 46.1 µM; activity change, negative = inhibition: at the top concentration. An excerpt:
Cancer cells divide rapidly compared to normal cells in the body. During cell division, cancer cells need to duplicate their genome by DNA replication. The failure of genome duplication leads to cancer cells' death. Therefore, inhibitors of DNA replication could specifically kill cancer cells. Based on this concept, many chemotherapeutic agents were developed and have been used to treat cancer patients. However, there are a limited number of agents available in the clinical setting, and some of those that do exist have low efficacy and severe side effects. Therefore, if we can find the compounds that effectively block DNA replication either by directly damaging DNA or by inhibiting other cellular mechanisms, the options for cancer treatment will be broadened. With this in mind, we developed a quantitative high-throughput ELG1-luciferase reporter gene assay. Small molecules that specifically block ELG1 function in response to DNA damage can be identified by monitoring the suppression of luciferase activity. Since ELG1 defines a pathway for repairing DNA damage, agents blocking ELG1 function can be used to sensitize cancer cells to chemotherapeutic agents whose mechanism of action involves the induction of DNA damage. Cytotoxicity of the active compounds in the ELG1 qHTS assay (AID 493107) was assessed using the CellTiter-Glo Luminescent Cell Viability Assay kit (Promega, USA). CellTiter-Glo measures the intracellular ATP present in metabolically active cells using Ultra-Glo as the luciferase to detect ATP levels. In brief, the luciferase in the buffer catalyzes the oxidation of luciferin to oxyluciferin and light which is dependent on ATP. […] DMSO and wells with media alone were used as positive and negative controls, respectively. Inactivity to this assay is the desirable outcome. NIH Molecular Libraries Probe Production Network [MLPCN] NIH Chemical Genomics Center [NCGC] MLPCN Grant: R03 MH092164 Assay Provider: Kyungjae Myung, NHGRI, NIH
ELG1-luc HEK293T cells will be seeded in 1536-well plates at a density of 2,000 cells/well. Approximately 5 hours after plating, compounds will be added to the plate by pin tool transfer and 5-fluorouridine will be added by FRD dispenser (final concentration of 5-fluorouridine =10 µM). 16 hours following the addition of the compounds, cell viability will be measured using CellTiter Glo.
(In general: Quantitative high-throughput screening tests each substance at several concentrations.)
Consider `N#Cc1cc(-c2nc(Nc3ccc(F)c(F)c3)c3ccccc3n2)ccn1`, for which the “activity change, negative = inhibition” value is 3.09%. Still for that read-out and setting: the result for `Cc1nc2ccc(Nc3nc(-c4ccncc4)nc4ccccc34)cc2s1` reads 30.3%; that for `Fc1ccc(-c2ccc(Nc3nc(-c4ccncc4)nc4ccccc34)cc2F)c(F)c1`, -9.69%. Take `COc1cc(Nc2nc(-c3ccncc3)nc3ccccc23)ccc1F`: the outcome was inactive. For the compound `Cc1cnccc1-c1nc(Nc2ccc(F)c(F)c2)c2ccccc2n1`, the “activity change, negative = inhibition” value was 30.7%.

Turning to `Fc1ccc(Nc2nc(-c3ccnc(N4CCCCC4)c3)nc3ccccc23)cc1F`, the “activity change, negative = inhibition” value is 4.06%.

As to `Fc1cccc(Nc2nc(-c3ccncc3)nc3ccccc23)c1`, the “activity change, negative = inhibition” value was 20.6%.

With `CSc1ccccc1-c1ccc(Nc2nc(-c3ccncc3)nc3ccccc23)cc1F`, the “activity change, negative = inhibition” value is -8.99%.

Take `Fc1cc(Nc2nc(-c3ccncc3)nc3ccccc23)ccc1-c1cccc(OC(F)(F)F)c1`: the “activity change, negative = inhibition” value is -29.3%. On to `COc1ccc(Nc2nc(-c3ccncc3)nc3ccccc23)cc1F`, for which the “activity change, negative = inhibition” value was 0.644%. Same read-out and setting: the result for `Cc1ccc(Nc2nc(-c3ccncc3)nc3ccccc23)cc1F` reads 10.7%; that for `O=[N+]([O-])c1ccc(-c2nc(Nc3ccc(F)c(F)c3)c3ccccc3n2)cc1`, -1.93%; that for `Fc1cc(Nc2nc(-c3ccncc3)nc3ccccc23)ccc1-c1ccc(F)c(F)c1F`, 20.8%. For `Fc1ccccc1-c1ccc(Nc2nc(-c3ccncc3)nc3ccccc23)cc1F`, the “activity change, negative = inhibition” value is -31.3%.

As to `Fc1cc(Nc2nc(-c3ccncc3)nc3ccccc23)ccc1-c1cccc(OC(F)F)c1`, the “activity change, negative = inhibition” value was -3.5%. Same read-out and setting: under `Cc1cc(-c2nc(Nc3ccc(F)c(F)c3)c3ccccc3n2)cc(C)n1` stands 30.7%; under `Fc1cc(Nc2nc(-c3ccncc3)nc3ccccc23)ccc1-c1ccc2[nH]ncc2c1`, -0.733%; under `Fc1ccc(Nc2nc(-c3ccncc3)nc3ccccc23)cc1F`, 57.5%.

Turning to `COc1ccc(-n2c(C)c(C(C)=O)c3cc(O)ccc32)cc1`, the “activity change, negative = inhibition” value was -9.12%.

In the case of `Fc1cccc(-c2ccc(Nc3nc(-c4ccncc4)nc4ccccc34)cc2F)c1`, the “activity change, negative = inhibition” value was 24.5%. For the compound `COC(=O)c1ccc(Nc2nc(-c3ccncc3)nc3ccccc23)cc1OC`, the “activity change, negative = inhibition” value was 34%.

As for `COc1cnccc1-c1nc(Nc2ccc(F)c(F)c2)c2ccccc2n1`, the “activity change, negative = inhibition” value is -5.9%. For the compound `Cc1cc(-c2nc(Nc3ccc(F)c(F)c3)c3ccccc3n2)ccn1`, the “activity change, negative = inhibition” value was 22.7%.

For the origin of these results see PubChem BioAssay AID686921 (National Center for Advancing Translational Sciences (NCATS), 2013).
